Shown are actives, neighbours in structure and some others; about 11% of the full set was active somewhere.
FLuc inh-1: inhibitors of firefly (Photinus pyralis) luciferase. purified P. pyralis luciferase, luminescence, biochemical. AID 1347043. 76,000 compounds, 2.5% hits. Potency, µM (titrated, usually from 115 µM), actives largely listed as inhibitors. P08659; also: % is scaled to controls: 0 for no effect and ±100 for the full control effect; nearly all actives have a fitted effect of over 65% in size
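FLuc 10nM, D-luciferin 10uM, ATP 10uM, Mg acetate 10mM, Tris acetate pH 7.5, Tween/BSA; cpd qHTS; enzyme added last; CCD luminescence.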
NIH3T3 tox: NIH 3T3 cell cytotoxicity | NIH 3T3 viability, CellTiter-Glo ATP luminescence, 48-72 h | Potency, µM (titrated, usually from 96.7 µM), without a hit: top-dose activity change, negative = cytotoxicity, most hits filed as inhibitors | 94,000 compounds, 4.3% hits; also: % is scaled to controls: 0 for no effect and ±100 for the full control effect; nearly all actives have a fitted effect of over 55% in size
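Viability of NIH 3T3 cells after 48 or 72 hr compound treatment at 37 °C was assessed by CellTiter-Glo, with luminescence imaged following a 10 min room-temperature step.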
HEK293 tox: cytotoxic compounds in HEK 293 cells. HEK 293 viability, ATP luminescence (CellTiter-Glo), 48-72 h. Potency, µM (series often up to 115 µM), for the others: at the highest dose activity change, negative = cytotoxicity, hits mostly inhibitors. 94,000 compounds, 6.6% hits. AID 1345083; also: % is scaled to controls: 0 for no effect and ±100 for the full control effect; nearly all actives have a fitted effect of over 60% in size
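CellTiter-Glo luminescence (cellular ATP) was read after 48 or 72 hr of compound exposure at 37 degree Celsius. Cells were HEK 293 plated at 250 cells/well.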
NPR1 antag: blocks ANP-stimulated signaling of human Npr1 receptor | P16066 | 76,000 compounds, 1.6% hits | AID 1347048 | Potency, µM (doses to about 46.3 µM), without a hit: at the highest dose activity change, negative = inhibition, hits mostly inhibitors | HEK293 hNpr1 GloSensor cGMP, ANP-stimulated luminescence; calls by dose curve; also: % is scaled to controls: 0 for no effect and ±100 for the full control effect; nearly all actives have a fitted effect of over 60% in size
Target sequence (P16066 whole entry, looked up): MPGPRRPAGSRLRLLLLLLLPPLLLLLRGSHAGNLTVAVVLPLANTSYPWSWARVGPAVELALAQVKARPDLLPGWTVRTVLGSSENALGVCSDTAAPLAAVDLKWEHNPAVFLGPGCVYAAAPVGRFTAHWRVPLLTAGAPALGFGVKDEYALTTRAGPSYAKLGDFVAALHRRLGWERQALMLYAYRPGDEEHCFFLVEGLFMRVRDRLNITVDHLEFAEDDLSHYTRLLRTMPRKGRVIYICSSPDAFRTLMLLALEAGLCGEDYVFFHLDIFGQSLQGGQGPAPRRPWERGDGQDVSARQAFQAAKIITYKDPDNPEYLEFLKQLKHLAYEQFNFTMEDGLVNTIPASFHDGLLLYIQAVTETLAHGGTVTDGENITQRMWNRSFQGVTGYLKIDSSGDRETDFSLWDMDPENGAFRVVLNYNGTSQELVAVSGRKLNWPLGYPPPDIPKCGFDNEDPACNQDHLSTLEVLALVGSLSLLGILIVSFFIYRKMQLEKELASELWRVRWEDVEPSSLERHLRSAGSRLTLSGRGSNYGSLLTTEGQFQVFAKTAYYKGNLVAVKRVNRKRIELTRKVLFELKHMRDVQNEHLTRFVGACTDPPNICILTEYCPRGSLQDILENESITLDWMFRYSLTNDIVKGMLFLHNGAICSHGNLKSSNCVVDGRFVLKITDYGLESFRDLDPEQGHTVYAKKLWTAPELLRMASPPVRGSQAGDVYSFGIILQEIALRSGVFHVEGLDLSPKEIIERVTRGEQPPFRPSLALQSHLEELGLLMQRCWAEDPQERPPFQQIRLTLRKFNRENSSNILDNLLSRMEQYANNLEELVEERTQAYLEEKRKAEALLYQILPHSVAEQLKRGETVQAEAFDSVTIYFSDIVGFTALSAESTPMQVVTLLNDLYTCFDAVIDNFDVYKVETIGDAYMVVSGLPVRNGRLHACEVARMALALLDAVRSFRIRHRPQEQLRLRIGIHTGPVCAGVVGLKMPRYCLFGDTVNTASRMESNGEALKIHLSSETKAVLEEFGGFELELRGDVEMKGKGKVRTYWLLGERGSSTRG
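Compound pre-incubated 30 min at room temperature on GloSensor-loaded HEK293 cells stably carrying hNpr1 and the pGS-40F cGMP biosensor. Stimulation uses hNppA at 0.1 nM final; luminescence is taken at baseline and 20 min post-agonist.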
FLuc SDR -ATP: stabilizes firefly luciferase without ATP | shares compounds with FLuc inh-1 | Purified FLuc-C-HiBiT, Nano-Glo HiBiT luminescence, no ATP | Potency, µM (top dose mostly 32.7 µM), inactives show at the top dose activation (signal gain), most hits filed as activators | 1,300 compounds, 7.8% hits; also: nearly all actives have a fitted effect of over 55% in size
FLuc SDR ATP: firefly luciferase binding stabilization, ATP added. shares compounds with FLuc inh-1. purified FLuc-C-HiBiT + ATP, HiBiT complementation luminescence. Potency, µM (titrated, usually from 32.7 µM), for the others: at the top dose activation (gain of signal), hits mostly activators. 1,300 compounds, 8.7% hits;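 also: signal reports ligand binding via conformational change of the enzyme rather than luciferase catalysis; % of control where 0% means no effect; nearly all actives have a fitted effect of over 55% in size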
FLuc inh-2: inhibitors of firefly luciferase enzymatic activity. Potency, µM (series often up to 32.7 µM), for the others: at the top dose activity change, negative = inhibition, most hits filed as inhibitors. 1,300 compounds, 42% hits. shares compounds with FLuc inh-1. purified FLuc-C-HiBiT enzyme, luciferin luminescence; also: % is scaled to controls: 0 for no effect and ±100 for the full control effect; nearly all actives have a fitted effect of over 70% in size
* marks the source's active call; other numbers are inactive results; i = inactive; ? = inconclusive; . = no result shown; [ ] = another dose, or the depositor's remark. Unless noted, calls follow the shape of the dose curve; as a rule, active = well fitted curve in the direction sought with a large enough effect; inconclusive = small, poorly fitted or top-dose-only effect, or another doubt; inactive = no such curve, though single readings can be large; an effect the other way counts as inactive or inconclusive. Potency is read from the fitted curve at half-maximal effect.

SMILES | FLuc inh-1 | NIH3T3 tox | HEK293 tox | NPR1 antag | FLuc SDR -ATP | FLuc SDR ATP | FLuc inh-2
Cc1ccc(/C=C/c2nc3ccccc3[nH]2)cc1 | . | . | . | . | 0.394µM* | 0.556µM* | 0.0442µM*
CCC(=O)Nc1ccc2nnc(-c3ccc(C(=O)Nc4ccc5c(c4)OCCO5)cc3)n2c1 | 14.1µM* | i | ? | -17.5% | 21.0% | ? | ?
CCC1(O)CCC12CCN(C(=O)CCC1CCCC1)CC2 (centres undefined) | . | -22.7% | ? | . | . | . | .
COc1cccc(-c2noc(Nc3ccc4c(c3)OCCO4)n2)c1 | 0.316µM* | -60.0% | ? | 5.01µM* | ? | ? | 1.57µM*
CN(C)C(=O)C1CCC(C(=O)N2CCC(c3nc4ncccc4[nH]3)CC2)CC1 (centres undefined) | . | 0.7% | 2.1% | . | . | . | .
CN1CCN(C(=O)c2csc(N3CCN(c4ccc(Cl)cc4)CC3)n2)CC1 | ? | ? | ? | -11.3% | . | . | .
C#CCNC(=O)[C@@H]1CCCN1c1nccc(Nc2ccccc2OC)n1 | . | -5.4% | -4.7% | . | . | . | .
CCn1cc(-c2ccc(F)cc2)cc1C(=O)O | i | -20.1% | -13.6% | -13.0% | 15.7% | 10.5% | -7.9%
C[C@@H]1CN(c2nc(-c3ccccc3)no2)CC[C@@]1(O)C1CCC1 | 0.355µM* | ? | ? | 5.62µM* | ? | ? | 1.76µM*
O=C(NCc1ccccc1Cl)C1CCN(C(=O)c2ncn3c2COC(c2ccccc2)C3)CC1 (centres undefined) | 14.1µM* | 0.5% | 13.3% | -13.8% | 12.5% | ? | ?
CCC(CNC(=O)c1csc2nc(-c3ccccc3Cl)cn12)N(C)C (centres undefined) | i | ? | ? | 6.6% | . | . | .
O=C1NC(=NC2CCCC2)C2(CCN(Cc3ccncc3)C2)N1c1cccnc1 (centres undefined) | . | ? | -14.3% | . | . | . | .
Fc1cccc(-c2cnc([C@@H]3COCCN3Cc3ccccc3)[nH]2)c1 | i | ? | ? | -21.0%[70.6 µM] | . | . | .
Cc1ccc(C(=O)N2CCC(n3cc(-c4nc(-c5ccccc5)no4)nn3)CC2)cc1 | i | -16.8% | ? | -20.5% | . | . | .
CSc1ccc(-c2cccc(CN3CCC(NC(=O)c4ccc(Cl)nc4)CC3)c2)cc1 | . | -2.5% | ? | . | . | . | .
COc1cccc(-c2noc(Nc3ccc4c(c3)OCO4)n2)c1 | 2µM* | ? | ? | ? | 29.3% | ? | 6.24µM*
N#Cc1ccc(C(=O)N[C@H]2[C@H](O)[C@H](O)C[C@@H]2c2ccc(C(F)(F)F)nc2)cc1 | i | -23.2%[174 µM] | i | 6.8%[70.6 µM] | . | . | .
Cc1cc(C)n(-c2ccc(NC(=O)C3CCN(Cc4nnc(C)o4)CC3)cc2)n1 | i | ? | -15.5% | -5.4% | . | . | .
COc1ccc(-c2cc3c(=O)n(CCNC(=O)c4c(F)cccc4Cl)ccn3n2)cc1 | 3.16µM* | -15.0% | ? | -23.1% | ? | ? | ?
COc1cccc2cc(C(=O)Nc3ccc(CC(=O)O)cc3)c(=O)oc12 | . | . | . | . | 2.48µM* | 1.76µM* | 3.13µM*
C=CCC1(CO)CCCN(CCOc2ccc(C)cc2Cl)C1 (centres undefined) | i | ? | ? | -0.8% | . | . | .
Cc1ccc(/C=C/c2nc3ccccc3n2S(=O)(=O)c2cccc(Cl)c2)cc1 | . | . | . | . | 0.556µM* | 0.7µM* | 0.124µM*
CC1CCC(NC(=O)C2CCN(C(=O)c3ncn4c3COC(c3ccccc3)C4)CC2)CC1 (centres undefined) | 2.82µM* | i | 3.6% | 0.0% | 11.8% | 3.13µM* | 2.48µM*
CN(CC1CCOCC1)S(=O)(=O)c1ccc(F)c(Cl)c1 | i | -16.4% | ? | -19.0% | . | . | .
O=C(CNC(=O)c1cccc(-c2ccsc2)c1)NCc1cccc(F)c1 | . | -27.1% | ? | . | . | . | .

Source: PubChem (National Center for Advancing Translational Sciences (NCATS))
